Type in all cases: functional
For assay [1], the system named is Plasmodium falciparum. In words: GSK_TCMDC: Inhibition of Plasmodium falciparum 3D7 in whole red blood cells, using parasite LDH activity as an index of growth. Test compounds present at 2uM.
The subject of assay [2] is Plasmodium falciparum. As to the kind of experiment: GSK_TCMDC: Inhibition of Plasmodium falciparum Dd2 in whole red blood cells, using parasite LDH activity as an index of growth. Test compounds present at 2uM.
A further assay deals with HepG2. As to the kind of experiment: GSK_TCMDC: Percent inhibition of human HepG2 cell line. Test compounds present at 10uM.

The Inhibition is the percentage by which the read-out fell short of the control. High values mean a response far below the control, low ones a response near the control.

In the case of `COC(=O)c1cccc(CN(CCC(O)(C(F)(F)F)C(F)(F)F)C(=O)CC2CCCC2)c1`, the Inhibition is listed as 98% with Plasmodium falciparum [1], 53% in the assay on Plasmodium falciparum [2] and 0% in the assay with HepG2.

Take `CN(c1ccc(C(=O)N[C@@H](CCC(=O)O)C(=O)O)cc1)S(=O)(=O)c1ccc2nc(N)[nH]c(=O)c2c1`: the Inhibition in the assay with Plasmodium falciparum [1] was determined as 97%; with Plasmodium falciparum [2], 3%; in the assay with HepG2, 16%.

Take `COc1ccc(Nc2nc(NC3CCCC3)cc(-c3ccc(OC)cc3)n2)cc1`: the results for the Inhibition in the assay with Plasmodium falciparum [1], in the assay with Plasmodium falciparum [2] and with HepG2 were 86%, 15% and 12%, respectively.

On to `Cc1[nH]c(C)c(-c2ccc(-c3ccccc3F)nc2)c(=O)c1Br`, for which the Inhibition with Plasmodium falciparum [1] is listed as 97%; with Plasmodium falciparum [2] it was 97%; with HepG2, 2%.

In the case of `Br.c1ccc(-c2nc(Nc3ccncc3)sc2-c2ccccc2)cc1`, the Inhibition stood at 97% in the assay with Plasmodium falciparum [1], 18% with Plasmodium falciparum [2] and 0% in the assay with HepG2.

Consider `CN(C)Cc1cccc(-c2ccc(NC(=O)c3ccc4c(=O)n(CCN5CCCCC5)cnc4c3)cc2)c1`, for which the Inhibition came out at 100% in the assay with Plasmodium falciparum [1], 67% with Plasmodium falciparum [2] and 23% in the assay on HepG2.

As for `CC(=O)NCCNCc1cccc(C(=O)NCc2cccc(C(F)(F)F)c2)c1`, the Inhibition in the assay with Plasmodium falciparum [1] is given as 95%; in the assay on Plasmodium falciparum [2], 0%; with HepG2, 1%.

In the case of `CCOC(=O)c1c[nH]c2c(sc3cc(OC)ccc32)c1=O`, the results for the Inhibition in the assay on Plasmodium falciparum [1], in the assay on Plasmodium falciparum [2] and in the assay on HepG2 were 96%, 93% and 0%, respectively.

`Nc1nc(O)c2cc(CN(C=O)c3ccc(C(=O)N[C@@H](CCC(=O)O)C(=O)O)cc3)ccc2n1`: the Inhibition with Plasmodium falciparum [1] amounted to 93%; in the assay with Plasmodium falciparum [2], 94%; with HepG2, 0%.

For the compound `CN1CCCCC1CCc1cc(C(=O)Nc2ccc(-c3ccc(O)cc3)cc2)ccc1O` (stereo not drawn), the Inhibition with Plasmodium falciparum [1] is 91%; with Plasmodium falciparum [2], 11%; in the assay on HepG2, 6%.

As to `O=C(/C=C/c1ccc(Cl)c(Cl)c1)NCCCCCN1CCCN(C(=O)Nc2cccc(F)c2)CC1`, the Inhibition in the assay with Plasmodium falciparum [1] is 97%; in the assay on Plasmodium falciparum [2], 4%; in the assay with HepG2, 20%.

Source of the values: ChEMBL document CHEMBL1157539, “Thousands of chemical starting points for antimalarial lead identification” (Nature, 2010).
